Only a selection was taken, and hits are over-represented in it overall.
HT1080 IDH1KD tx = qHTS for induction of synthetic lethality in tumor cells producing 2HG: qHTS for the HT-1080-IDH1KD cell line; HT-1080 IDH1 knockdown viability, ATP luminescence, 48 h; Potency, µM (series often up to 46.1 µM), for inactives: top-dose activity, negative = toxicity, hits mostly cytotoxic; hit rate 2% among 360,000; AID 686971, 2013;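 note: potency is the fitted concentration of half-maximal effect; 0% = DMSO wells and -100% = cell-free medium wells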
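After a 2 h attachment period, IDH1KD HT-1080 cells took pin-transferred compound for 48 h at 37 °C; ATP-based luminescence after 10 min room-temperature reagent incubation reported viability.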
HT1080-NT tox = qHTS for induction of synthetic lethality in tumor cells producing 2HG: qHTS for the HT-1080-NT fibrosarcoma cell line. hit rate 1.6% among 360,000. HT-1080-NT fibrosarcoma viability, CellTiter-Glo ATP luminescence, 48 h. Potency, µM (series often up to 46.1 µM), without a hit: top-dose activity, negative = less viability, most hits filed as cytotoxic;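 note: NT is the 2HG producing partner of a matched IDH1 knockdown line; potency is the fitted concentration of half-maximal effect; 0% = DMSO-treated cells and -100% = media-only wells without cells; nearly all actives have a fitted effect of over 55% in size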
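Viability by CellTiter-Glo luminescence after 48 h compound exposure at 37C of HT-1080-NT cells (750/well, RPMI, 5% FBS). % activity scaled between DMSO wells and medium-only wells, then curve-fitted and categorized by curve class.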
TDP1 cell CPT = qHTS for Inhibitors of human tyrosyl-DNA phosphodiesterase 1 (TDP1): qHTS in cells in presence of CPT; chicken DT40 Tdp1-/-;hTDP1 cells + 20 nM CPT, ATP luminescence, 48 h; Potency, µM (titrated, usually from 46.2 µM), inactives show at the top dose activity change, negative = growth inhibition, hits mostly inhibitors; hit rate 12% among 420,000; note: potency is the fitted concentration of half-maximal effect; nearly all actives have a fitted effect of over 55% in size
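Cell growth measured by CellTiter-Glo luminescence after a minimum 48 h, 37 C compound exposure with 20 nM CPT in Tdp1-knockout DT40 cells stably expressing hTDP1, seeded 400/well; qHTS titration format.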
DT40 TDP1 no CPT = qHTS for Inhibitors of human tyrosyl-DNA phosphodiesterase 1 (TDP1): qHTS in cells in absence of CPT. Potency, µM (titrated, usually from 46.2 µM), for the others: at the highest dose activity change, negative = growth inhibition, actives largely listed as inhibitors. hit rate 15% among 420,000. DT40 Tdp1-/- hTDP1 cells, no CPT, ATP luminescence, 48 h; note: potency is the fitted concentration of half-maximal effect; nearly all actives have a fitted effect of over 55% in size
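Luminescent ATP content (CellTiter-Glo) served as the growth readout. Knockout chicken DT40 cells expressing human TDP1 were exposed to compounds without camptothecin for a minimum 48 hr at 37 °C.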
12-LOX inh = Primary qHTS assay for inhibitors of human arachidonate 12S-lipoxygenase (ALOX12): Round 2; purified 12hLO, xylenol orange hydroperoxide absorbance; Potency, µM (titrated, usually from 108 µM), for the others: at the highest dose activity change, negative = inhibition, most hits filed as inhibitors; hit rate 1.1% among 580,000; note: potency is the fitted concentration of half-maximal effect
Target sequence (P18054 whole entry, looked up): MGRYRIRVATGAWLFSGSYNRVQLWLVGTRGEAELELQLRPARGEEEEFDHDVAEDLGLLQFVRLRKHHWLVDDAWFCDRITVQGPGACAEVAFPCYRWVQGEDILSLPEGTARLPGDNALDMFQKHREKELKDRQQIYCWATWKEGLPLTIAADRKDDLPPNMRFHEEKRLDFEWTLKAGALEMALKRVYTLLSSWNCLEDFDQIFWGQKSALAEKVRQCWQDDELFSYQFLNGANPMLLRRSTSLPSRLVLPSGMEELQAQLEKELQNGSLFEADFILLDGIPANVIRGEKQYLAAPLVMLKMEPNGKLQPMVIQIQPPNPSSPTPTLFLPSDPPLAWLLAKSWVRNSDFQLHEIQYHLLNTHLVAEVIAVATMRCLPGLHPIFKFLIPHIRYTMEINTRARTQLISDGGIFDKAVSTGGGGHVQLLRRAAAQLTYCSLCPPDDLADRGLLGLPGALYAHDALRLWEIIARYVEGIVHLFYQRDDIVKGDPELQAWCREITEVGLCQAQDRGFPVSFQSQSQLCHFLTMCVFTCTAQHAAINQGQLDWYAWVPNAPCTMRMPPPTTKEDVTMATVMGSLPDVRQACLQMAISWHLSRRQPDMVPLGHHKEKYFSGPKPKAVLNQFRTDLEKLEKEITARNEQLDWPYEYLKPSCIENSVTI
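Purified human 12hLO (150 nM final) in 25 mM Hepes, 0.01% Triton X-100, pH 7.0 was preincubated 15 min at room temperature with compound. Then 40 uM arachidonic acid was added, 30 min. Hydroperoxide was read by Fe-XO absorbance ratio 573/405 nm.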
IL1B secr inh = qHTS for Inhibitors of Inflammasome Signaling: IL-1-beta AlphaLISA Primary Screen; THP-1 LPS/ATP IL-1B secretion, AlphaLISA, 16 h; hits give low values; activity change, % at 57.5 µM; hit rate 4.7% among 360,000; AID 743279, 2014; in the data active = activity change below about -50%; inconclusive = mostly about -30% to -49%
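THP-1 cells pretreated 1 hr with compounds (up to 57.5 uM final), then stimulated with LPS (250 ng/mL final) plus ATP (1.25 mM final); secreted IL-1B measured by AlphaLISA after 16 hr, decreased signal indicating inhibition.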
Active calls of the source: *; ? = inconclusive; . = no result shown; [ ] = another dose, or the depositor's remark. Unless noted, calls come from the whole dose curve; as a rule, active = well fitted curve in the direction sought with a large enough effect; inconclusive = small, poorly fitted or top-dose-only effect, or another doubt; inactive = no such curve, though single readings can be large; an effect the other way counts as inactive or inconclusive. Unless noted, % is set by controls: 0 for no effect and ±100 for the full control effect.

SMILES | HT1080 IDH1KD tx | HT1080-NT tox | TDP1 cell CPT | DT40 TDP1 no CPT | 12-LOX inh | IL1B secr inh
Cc1nc(-c2ccncc2)nc(NCCNc2ncccc2C(F)(F)F)c1Cl | 6.5% | 12.8% | 11.6µM* | 7.31µM* | 45.2% | -18.2
COc1ccc(C(=O)c2c(N)c(C#N)c3n2CCC3)cc1OC | . | . | . | . | 9.0% | .
Cc1cnc(C2CC2)n1CC1CCN(C(=O)C(C)C)CC1 | . | . | . | . | 31.4% | .
COc1ccc(OC)c(NC(=O)c2c(NCc3ccc(OC)c(OC)c3)sc3c2CCC3)c1 | . | . | 14.6µM* | 16.4µM* | ? | .
COc1cc2ccnc(Cc3cccc(OC)c3OC)c2cc1OC | -28.7% | -14.0% | ? | 13µM* | -22.6% | -23.9
Nc1nc(SCc2coc(-c3cccc(Cl)c3)n2)n[nH]1 | . | . | . | . | 9.4% | .
COc1nn(C)c2nc(C)c(CCC(=O)NC3CCCC3)c(C)c12 | . | . | . | . | 10.0% | .
CN(CC(=O)Nc1cccc(Cl)c1)S(=O)(=O)c1ccc2[nH]c3c(c2c1)CCCC3 | . | . | ? | 23.1µM* | ? | .
Cc1cc(C)nc(NC(=S)Nc2ccc(Br)cc2Cl)c1 | 5.0% | 6.4% | 6.51µM* | 6.51µM* | -1.8% | 0.0
O=C(c1ccccc1)c1ccc(OCCCN2CCCC2)cc1 | 4.2% | 17.4% | -0.7% | -20.0% | ? | 0.6
COc1ccccc1NC(=O)Nc1nc(CC(=O)NCc2ccccn2)cs1 | -6.6% | -10.9% | ? | 25.9µM* | 14.4% | 14.5
CC(C)CCCCCCCCCCCCC(=O)NCC(=O)NC1C(C)OC(Nc2ncnc3nc[nH]c23)C(O)C1O (configuration not stated) | 0.116µM* | 1.84µM* | 0.0206µM* | 0.0326µM* | -17.9% | -93.0*
COc1ccc(NC(=O)C2CCCN(S(=O)(=O)c3ccc4c(c3)CCCN4C(C)=O)C2)cc1 (configuration not stated) | 0.6% | 3.1% | ? | ? | 20.5% | 9.3
COC(=O)C1CN(Cc2ccc(Cl)cc2)CCS(=O)(=O)N1Cc1cn(Cc2ccc(C)cc2)nn1 (configuration not stated) | . | . | . | . | 0.0% | .
O=[N+]([O-])c1ccc2nc[nH]c2c1 | 1.1% | 0.2% | 0.0% | -20.1% | 0.6% | -10.3
CCC(=O)NCC1CC2c3ccccc3C1c1ccccc12 (configuration not stated) | . | . | . | . | 15.8% | .
CCN1CCCC1CNC(=O)CCc1nc2ccccc2[nH]1 (configuration not stated) | . | . | . | . | 30.5% | .
COC(=O)C1Cc2ccccc2CN1C(=O)CCl (configuration not stated) | 14.6µM* | 8.2µM* | 14.6µM* | 14.6µM* | -10.0% | -97.2*
COc1ccccc1NS(=O)(=O)c1ccc2oc(SCc3ccc(F)cc3)nc2c1 | -28.5% | ? | 16.4µM* | 16.4µM* | -1.0% | -6.2
COc1ccc(NC(=O)c2c(-c3ccccc3)c(-c3ccccc3)nn(C)c2=O)cc1OC | . | . | ? | ? | -29.5% | .
Oc1ccc(Cl)cc1C1=NNC(c2ccc(Cl)cc2)C1 (configuration not stated) | ? | -18.0% | 23.1µM* | 13µM* | ? | ?
CN1CCN(c2ncc3nc(-c4cc(F)cc(F)c4)c(=O)n(Cc4cccs4)c3n2)CC1 | . | . | 3.0% | -11.2% | 17.8µM* | .
CC(C)C[C@@H]1N[C@H](C(=O)N2CCN(c3ncccn3)CC2)Cc2c[nH]c3cccc1c23 | . | . | . | . | -2.8%[176 µM] | .
COc1ccc(C)cc1S(=O)(=O)Nc1cccc(-c2ccc(N3CCCC3)nn2)c1 | . | . | -23.9% | -24.5% | -11.5% | .
COc1cc(Br)c(C(C)NC(=O)c2cccc(Br)c2)cc1OC (configuration not stated) | ? | -24.6% | 25.9µM* | 23.1µM* | ? | -2.4
SMILES | HT1080 IDH1KD tx | HT1080-NT tox | TDP1 cell CPT | DT40 TDP1 no CPT | 12-LOX inh | IL1B secr inh
Cc1nn(-c2ccc(Cl)cc2)c(=O)c2ccccc12 | -6.8% | 2.8% | -16.5% | ? | ? | 17.0
Cc1ccc(CNS(=O)(=O)c2ccc(N3CCCCS3(=O)=O)cc2)cc1 | . | . | 11.6µM* | 16.4µM* | -13.0% | .
O=C(C[C@@H]1C/C=C/CC[C@H](Cc2ccc(F)cc2)C(=O)O[C@H](c2ccccc2)CNC1=O)NCCO | -0.6% | 13.9% | -0.6% | -10.1% | 35.6% | -2.0
Cc1ncoc1C(=O)N1CC[C@@H]2COCCN(Cc3ccncc3)[C@@H]2C1 | . | . | . | . | 43.6% | .
CCOC(=O)C(C(=O)OCC)N(C#N)c1nc(C)cc(C)n1 | 8.8%[9.24 µM] | 5.9% | -4.9% | -6.2% | 8.1% | -4.3
O=C(O)C1Cn2c(nc3c(c2=O)C2(CCCC2)Cc2ccccc2-3)S1 (configuration not stated) | -2.0% | -3.1% | 9.8% | 14.8% | -2.9% | -10.3
CC(C)S(=O)(=O)N1CCN(c2nc(-c3cccs3)nc3ccccc23)CC1 | -10.9% | -15.1% | 11.2µM* | 17.8µM* | . | .
Cc1ccc(C)c(Nc2nnc(-c3ccc(C)c(S(=O)(=O)N4CCN(C)CC4)c3)c3ccccc23)c1 | . | . | ? | 23.1µM* | -24.4% | .
COc1ccccc1N(CC(=O)NC1CCCC1)C(=O)c1oc(C(C)(C)C)cc1C | -19.0% | -26.1% | 23.1µM* | 14.6µM* | 0.0% | -91.5*
CC(=O)Oc1ccc(/C=N/NC(=O)CCSc2ccccc2)cc1 | -5.2% | -3.9% | ? | 18.4µM* | -8.9% | 47.9
Cc1ccc(NC(=O)c2ccc(Nc3ccccc3F)nc2)cc1 | -1.1% | -9.9% | ? | ? | -7.7% | -4.0
O=C1S/C(=C/c2ccc(N3CCOCC3)o2)C(=O)N1Cc1c(F)cccc1Cl | -18.8% | -12.1% | ? | -28.0% | 28.2µM* | 0.0
Cc1noc(C)c1NC(=O)N(C)C[C@H]1OCCCC[C@@H](C)Oc2ccc(NC(=O)Nc3ccc(F)cc3)cc2C(=O)N([C@@H](C)CO)C[C@H]1C | -0.8% | -14.5% | ? | 18.4µM* | -56.2% | 11.2

Screening data from PubChem.
